In PubChem BioAssay AID1347416 (National Center for Advancing Translational Sciences (NCATS), 2020):
Where “and” joins values, the source holds several entries; their conditions need not be identical. Identical values can stand only once. Hit rate of the full screen: of about 4,100 compounds, about 1,600 (39%) were called active. About 25% were inconclusive and are not listed. Calls follow the shape of the dose curve; as a rule, active = well fitted inhibition curve with a large enough effect; inconclusive = small, poorly fitted or top-dose-only effect; inactive = no such curve, though single readings can be large or run the other way. Some of the results follow.

Experiment: qHTS Validation assay for Inhibitors of Plasmodium falciparum Dd2 growth in vitro; also: nearly all actives have a fitted effect of over 70% in size
Settings: P. falciparum Dd2 in RBCs, SYBR Green growth, 72 h; series mostly up to 28.7 µM; activity change, negative = inhibition: at the top concentration
Excerpt: Malaria, a parasitic disease spread to humans through the bite of a Plasmodium infected Anopheles mosquito, continues to be a global health burden affecting millions of people, with an estimated 228 million cases and 405,000 deaths in 2018. Concerns about safety and limitations of current antimalarial treatments strongly emphasize the need to develop new therapeutic options. The scarce number of chemotypes and validated drug targets with efficacy against the liver stage, have hindered development of new antimalarials. To address this, a chemoprophylactic drug discovery effort was conducted through a combined phenotypic high-throughput asexual blood stage and liver stage screen, providing a robust foundation to identify liver-stage active lead chemotypes. Compounds were initially screened against Plasmodium falciparum Dd2 strain parasites using a in vitro SYBRGreen-1 based 72 hr proliferation assay to identify novel chemotypes to advance to liver stage assays. NIH/NCATS Early Translation Branch Assay Submitter (PI): Anton Simeonov Ph.D.
[…] Assay Protocol: PROTOCOL TABLE (as described by Inglese et al., 2007) SEQUENCE No. (e.g., 1, 2, 3, etc.); PARAMETER (e.g., Cells, Incubation, Reagent, etc.); VALUE; DESCRIPTION SEQUENCE, Parameter, Description 1; Reagent; 3 uL complete malaria growth medium, 1536 TC treated Black clear bottom plate 2; Controls; 23 nL positive control artesunate (300 nM final) to column 1; Neutral control DMSO to columns 2-4 3; Compound; 23 nL of compounds in dose response concentration (29 uM to 0.5 nM final) 4; Reagent; 5 uL malaria infected red blood cells (2.5% hematocrit final, 0.3% parasitemia 5; Time; 72 hours at 37C (5% O2, 5% CO2, 90% N2; 95% Rh) 6; Reagent; 2 uL lysis buffer/SYBRGreen-1, 25 sec shake immediately following dispense 7; Time; ~16 hours at 37C (5% O2, 5% CO2, 90% N2; 95% Rh) 8; Detector; EnVision (PerkinElmer) bottom read at 485/14nm excitation and 535/25 nm emission NOTES (numbers refer to sequence above): 1; Complete Malaria Growth Media: 1X RPMI-1640 w/L-glutamine, 5.5g/L Albumax II, 367 uM Hypoxanthine, 25 mM HEPES, 0.25% Sodium Bicarbonate, 35 uM Gentamicin sulfate 2; Controls were added using the Kalypsis Pintool (Wako USA) equipped with 1536 pinhead 3; Compounds were added in a 7-point, titration with a high final concentration of 29 uM by Pintool from seven inter-plate titrations of library plates and two DMSO control plates at the beginning and end (see Yasgar et al., 2008). 4; Red blood cells infected with Plasmodium falciparum Dd2 parasites were used. 6; Lysis buffer: 20 mM Tris-HCl, 10 mM EDTA, 0.16% Saponin, 1.6% Triton-X, 10X SYBR Green. REFERENCE: Inglese J, Shamu CE, Guy RK. 2007. Reporting data from high-throughput screening of small-molecule libraries. Nat Chem Biol. doi:10.1038/nchembio0807-438 Yasgar A, Shinn P, Jadhav A, Auld D, Michael S, Zheng W, Austin CP, Inglese J, Simeonov A. 2008. Compound Management for Quantitative High-Throughput Screening. J Lab Autom 13:79-89. doi:10.1016/j.jala.2007.12.004
% is scaled to controls: 0 for no effect and ±100 for the full control effect; potency is read from the fitted curve at half-maximal effect.

SMILES	activity change, negative = inhibition	Potency
CCC(CC)c1cc([C@H]2CN3CC[C@H]2C[C@@H]3CNC(=O)COc2ccccc2)nc(-c2ccncc2)n1	–	1.5 µM (active)
CCN1CC=C(c2c[nH]c3ccccc23)CC1	–	4.22 µM (active)
COC(=O)C1=C(c2ccc(-c3ccccc3)c(F)c2)C[C@@H]2CC[C@H]1N2C(=O)NCc1cccc2ccccc12	–	10.6 µM (active)
Cc1nc2c(=O)n(C)c(=O)nc-2n(C)n1	–	0.422 µM (active)
C[n+]1c2ccccc2nc2ccc(NCCO)cc21	–	1.19 µM (active)
CCC(CC)c1cc([C@H]2CN3CC[C@H]2C[C@@H]3CNC(=O)c2ccccc2)nc(-c2ccncc2)n1	–	10.6 µM (active)
Oc1ccc(Br)cc1CN1CCN(c2ccccc2)CC1	–	2.11 µM (active)
CCN1CCN(Cc2cc(Br)cc(Br)c2O)CC1	–	7.5 µM (active)
CCC(CC)c1cc([C@H]2CN3CC[C@H]2C[C@@H]3CNC(=O)Cc2cccs2)nc(-c2ccncc2)n1	–	2.99 µM (active)
COc1ccc(CN2CCCC(C(=O)c3ccc(Cl)cc3)C2)c(O)c1 (centres undefined)	–	0.531 µM (active)
O=C1NC2(CCCN(Cc3ccccn3)C2)COc2ccccc21 (centres undefined)	–	4.85 µM (active)
Cc1ccc(C(=O)N2[C@H]3CC[C@@H]2c2cnc(-c4ccccc4)nc2C3)cn1	-30.1% (inactive)	–
Cc1ccc(O)c(CN2CCN(c3ccccc3)CC2)c1	–	2.99 µM (active)
CC(C)N1CC=C(c2c[nH]c3ccccc23)CC1	–	10.6 µM (active)
COc1ccc(OC)c(S(=O)(=O)NC[C@H]2C[C@@H]3CCN2C[C@@H]3c2cc(-c3ccc(F)cc3)nn2C)c1	–	6.68 µM (active)
Cc1nc(-c2ccco2)cc([C@H]2CN3CC[C@H]2C[C@@H]3CNCc2ccccc2)n1	–	4.33 µM (active)
COc1ccc(CC(=O)N2Cc3ccccc3CC3(CCCN3C)C2)cc1 (centres undefined)	–	9.44 µM (active)
O=C(C[C@@H]1NCCC[C@H]1O)Cn1cnc2cc(Br)c(Cl)cc2c1=O	–	2.37 µM (active)
Cc1ccc(CN2C3CCCC2CC(NC(=O)Nc2cccc(F)c2)C3)cc1 (centres undefined)	–	10.6 µM (active)
Cn1cc(C(=O)N2[C@H]3CC[C@@H]2c2cnc(-c4ccccc4)nc2C3)cn1	6.34% (inactive)	–
COc1cc(C2NCc3ccccc3-n3cccc32)ccc1O (centres undefined)	–	2.66 µM (active)
COc1cc2c(cc1OC1CCCC1)NC(=O)C21CCN(c2cnccn2)CC1	–	7.69 µM (active)
CC(C)(C)CN1CCC2(COc3ccncc3S(=O)(=O)N2)C1 (centres undefined)	55.1% (inactive)	–
COc1cc2c(cc1OCc1ccccc1)N([S+](=O)([O-])c1cccnc1)CC21CCN(C)CC1	–	10.6 µM (active)
COc1cc2c(cc1Oc1cccc(N(C)C)c1)NC(=O)C21CCN(c2cnccn2)CC1	–	1.5 µM (active)

SMILES	activity change, negative = inhibition	Potency
O=C(c1cc(C(=O)NCc2ccccc2)c(=O)n(Cc2ccccc2)c1)c1cc(Br)ccc1O	–	4.73 µM (active)
COc1ccc(-c2cc([C@H]3CN4CC[C@H]3C[C@@H]4CNC(=O)NC3CCCCC3)n(C)n2)cc1	–	1.88 µM (active)
COc1ccc(NC(=O)OC[C@H]2C[C@@H]3CCN2C[C@@H]3c2cc(C3CCCC3)nc(-c3ccncc3)n2)cc1	–	4.22 µM (active)
Cc1nc(-c2ccccc2)cc([C@H]2CN3CC[C@H]2C[C@@H]3CN(Cc2ccco2)Cc2ccco2)n1	–	2.99 µM (active)
CCOc1cccc(CNCCc2c(C)[nH]c3ccc(OC(F)(F)F)cc23)c1O	–	2.37 µM (active)
CCOC(=O)C1(c2ccccc2)CCN(CCC(C#N)(c2ccccc2)c2ccccc2)CC1	–	5.31 µM (active)
CCOc1c(Cl)cc(CNC(C)C(O)c2ccccc2)cc1OC (centres undefined)	–	6.68 µM (active)
CC(C)CCNC(=O)c1cc(C(=O)c2cc(Br)ccc2O)cn(CCC(C)C)c1=O	–	0.944 µM (active)
COc1ccccc1N1CCN(Cc2cc(C)c(C)cc2O)CC1	–	0.376 µM (active)
CCOc1ccc(CN2C(=O)c3ccccc3Sc3ccc(C(=O)N4CCC5(CC4)OCCO5)cc32)cc1	–	4.22 µM (active)
Cc1ccccc1CN1C(=O)CN=C(c2ccccc2)c2cc(Cl)ccc21	–	16.8 µM (active)
CCCCCSc1cc(O)c(C(CNC)C(C)C)cc1OC (centres undefined)	–	0.168 µM (active)
FC(F)(F)CN1C2CCC1CN(c1nnc(Cl)c3ccccc13)C2	–	2.11 µM (active)
CCCCn1c(NS(=O)(=O)c2ccccc2)c(C(=O)OCC)c2nc3ccccc3nc21	–	10.6 µM (active)
COC(=O)C(C)Oc1cc(C)cc2oc(=O)c3c(c12)CCC3 (centres undefined)	-27.6% (inactive)	–
CCN(CC)C1=NC(=[N+](CC)CC)c2ccccc21	–	5.31 µM (active)
CCOc1ccc(CN(CCc2ccc3c(c2)OCO3)Cc2cc(OC)ccc2O)cc1	–	0.668 µM (active)
Cc1ccc(S(=O)(=O)NC[C@H]2C[C@@H]3CCN2C[C@@H]3CN2CCc3ccccc32)cc1	–	13.7 µM (active)
O=C(NC1CN2CCC1CC2)c1ccc(-c2ccc([N+](=O)[O-])cc2)o1 (centres undefined)	13.2% (inactive)	–
CCC1(OC(=O)CN)C(=O)OCc2c1cc1n(c2=O)Cc2cc3ccccc3nc2-1 (centres undefined)	–	6.68 µM (active)
COc1ccc(-c2cc([C@H]3CN4CC[C@H]3C[C@@H]4CNS(=O)(=O)c3ccc(Cl)cc3)n(C)n2)cc1OC	–	2.99 µM (active)
Oc1ccc(Cl)cc1CN1CCN(Cc2ccccc2)CC1	–	0.944 µM (active)
COc1cc2c(cc1OCC1CC1)NC(=O)C21CCN(c2nccs2)CC1	–	21.7 µM (active)
Oc1ccc(C2NCc3ccccc3-n3cccc32)cc1Cl (centres undefined)	–	1.19 µM (active) and 1.5 µM (active)
